Data taken from PubChem BioAssay (Tox21).
Inconclusive results are not listed. Active and inactive are the calls of the source. Calls come from the whole dose curve; as a rule, active = well fitted curve in the direction sought with a large enough effect in the repeat runs; inconclusive = weak or mixed curves; inactive = no such curve, though single readings can be large; an effect the other way counts as inactive or inconclusive.

Experiments:
[1] = qHTS RealTime-Glo MT Cell Viability Assay in HepG2 cells - 8 hour (AID 1224873); note: nearly all actives have a fitted effect of over 55% in size; note: potency is the fitted concentration of half-maximal effect
Method in brief: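 HepG2 cells (600/well) mixed with RealTime-Glo MT reagent, settled 5 h at 37 C/5% CO2 before compound addition. Nonlytic NanoLuc luminescence from viable-cell prosubstrate reduction read repeatedly during 40 h treatment at 37 C.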

[2] = qHTS RealTime-Glo MT Cell Viability Assay in HEK293 cells - 40 hour (AID 1224874); conditions: RealTime-Glo luminescence; max response: stronger effect = lower value; note: nearly all actives have a fitted effect of over 50% in size; note: potency is the fitted concentration of half-maximal effect
Method in brief: (§1)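 HEK293 cells mixed with RealTime-Glo reagents (NanoLuc plus cell-permeant prosubstrate) at 600 cells/well, preincubated 5 h at 37 C/5% CO2, then given 23 nL compound in DMSO. Nonlytic luminescence from viable cells was read at 0, 8, 16, 24, 32 and 40 h.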

[3] = A CellTox Green Cytotoxicity Assay to monitor cytotoxicity in HEK293 cells - 24 hour (AID 1224875); note: nearly all actives have a fitted effect of over 45% in size; note: potency is the fitted concentration of half-maximal effect; for activity change: series mostly up to about 77 µM
Method in brief: (§2)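 HEK293 cells premixed with CellTox Green dye were seeded at 600 cells/well and left 5 h at 37 C/5% CO2 before pin transfer of 23 nL compound in DMSO. Fluorescence from dye bound to dead-cell DNA was read during 40 h treatment.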

[4] = A CellTox Green Cytotoxicity Assay to monitor cytotoxicity in HepG2 cells - 16 hour (AID 1224876); note: nearly all actives have a fitted effect of over 45% in size; note: potency is the fitted concentration of half-maximal effect
Method in brief: (§3)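 HepG2 cells were seeded together with the CellTox Green dye at 600 cells/well, left 5 h at 37 C/5% CO2, then given compounds in DMSO. Fluorescence from dye bound to dead-cell DNA was read repeatedly over 40 h of treatment at 37 C.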

[5] = qHTS RealTime-Glo MT Cell Viability Assay in HepG2 cells - 32 hour (AID 1224877); note: nearly all actives have a fitted effect of over 55% in size; note: potency is the fitted concentration of half-maximal effect
Method in brief: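 HepG2 cells (600/well) were dispensed with RealTime-Glo reagents, incubated 5 h at 37 °C, then treated with compounds in DMSO for up to 40 h. Nonlytic NanoLuc luminescence reflecting viable cells was read at each stated time point.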

[6] = A CellTox Green Cytotoxicity Assay to monitor cytotoxicity in HepG2 cells - 24 hour (AID 1224878); note: nearly all actives have a fitted effect of over 45% in size; note: potency is the fitted concentration of half-maximal effect
Method in brief: as §3

[7] = A CellTox Green Cytotoxicity Assay to monitor cytotoxicity in HepG2 cells - 40 hour (AID 1224879); note: nearly all actives have a fitted effect of over 40% in size; note: potency is the fitted concentration of half-maximal effect
Method in brief: as §3

[8] = qHTS RealTime-Glo MT Cell Viability Assay in HEK293 cells - 0 hour (AID 1224880); note: top concentration of the series differs between compounds; nearly all actives have a fitted effect of over 45% in size
Method in brief: as §1

[9] = A CellTox Green Cytotoxicity Assay to monitor cytotoxicity in HEK293 cells - 32 hour (AID 1224881); note: nearly all actives have a fitted effect of over 40% in size; note: potency is the fitted concentration of half-maximal effect
Method in brief: as §2

[10] = A CellTox Green Cytotoxicity Assay to monitor cytotoxicity in HepG2 cells - 0 hour (AID 1224882); note: nearly all actives have a fitted effect of over 35% in size
Method in brief: as §3
% is set by controls: 0 for no effect and ±100 for the full control effect.

OCCCc1cccnc1
inactive: Potency [1] | max response [2] -2.22% | Potency [3] | Potency [4] | Potency [5] | Potency [6] | Potency [7] | Potency [8] | Potency [9] | Potency [10]

C#CC(O)CCC (stereo not given)
inactive: Potency [1] | max response [2] 0.0439% | Potency [3] | Potency [4] | Potency [5] | Potency [6] | Potency [7] | Potency [8] | Potency [9] | Potency [10]

NC(=O)c1ccccc1N
inactive: Potency [1] | max response [2] -1.93% | Potency [3] | Potency [4] | Potency [5] | Potency [6] | Potency [7] | Potency [8] | Potency [9] | Potency [10]

O=C1OC(=O)c2cccc3cccc1c23
inactive: Potency [1] | max response [2] -9.96% | Potency [3] | Potency [4] | Potency [5] | Potency [6] | Potency [7] | Potency [8] | Potency [9] | Potency [10]

Cc1cccc(N(C)C)c1
inactive: Potency [1] | max response [2] 7.91% | Potency [3] | Potency [4] | Potency [5] | Potency [6] | Potency [7] | Potency [8] | Potency [9] | Potency [10]

CC(=O)O[C@@H]1C[C@@H]2CC[C@@]1(C)C2(C)C
inactive: Potency [1] | max response [2] 0.199% | Potency [3] | Potency [4] | Potency [5] | Potency [6] | Potency [7] | Potency [8] | Potency [9] | Potency [10]

CCCC(O)C(O)CO (stereo not given)
inactive: Potency [1] | max response [2] 4.32% | Potency [3] | Potency [4] | Potency [5] | Potency [6] | Potency [7] | Potency [8] | Potency [9] | Potency [10]

CN(C)CCN1CCOCC1
inactive: Potency [1] | max response [2] 7.62% | Potency [3] | Potency [4] | Potency [5] | Potency [6] | Potency [7] | Potency [8] | Potency [9] | Potency [10]

O[C@@H](c1cc(C(F)(F)F)nc2c(C(F)(F)F)cccc12)[C@H]1CCCCN1
active: Potency [1] 23.9 µM | Potency [2] 8.49 µM | Potency [3] 26.8 µM | Potency [4] 23.9 µM | Potency [5] 13.4 µM | Potency [6] 21.3 µM | Potency [7] 15.1 µM | Potency [9] 23.9 µM
inactive: Potency [8] | Potency [10]

Cn1cccc1
inactive: Potency [1] | max response [2] 10.4% | Potency [3] | Potency [4] | Potency [5] | Potency [6] | Potency [7] | Potency [8] | Potency [9] | Potency [10]

CCOCN(C(=O)CS(=O)(=O)O)c1c(C)cccc1CC
inactive: Potency [1] | max response [2] 8.02% | Potency [3] | Potency [4] | Potency [5] | Potency [6] | Potency [7] | Potency [8] | Potency [9] | Potency [10]

CCc1cccc(CC)c1NC(=O)C(=O)O
inactive: Potency [1] | max response [2] 9.15% | Potency [3] | Potency [4] | Potency [5] | Potency [6] | Potency [7] | Potency [8] | Potency [9] | Potency [10]

CC(C)=CCCC(C)CCOC(=O)C(C)C (stereo not given)
inactive: Potency [1] | max response [2] 12.8% | Potency [3] | Potency [4] | Potency [5] | Potency [6] | Potency [7] | Potency [8] | Potency [9] | Potency [10]

CCN1CCN(c2cc(-c3ccc(F)cc3)c3c(n2)CCCCCC3)CC1
active: Potency [7] 11.7 µM
inactive: viability change, negative = cytotoxic [1] 1.26% [at 15.8 µM] | max response [2] -18.7% | activity change [3] 2.45% [at 15.8 µM, stronger effect = higher value] | cytotoxicity increase [4] 12.3% [at 15.8 µM] | activity change, negative = cytotoxic [5] -10.2% [at 15.8 µM] | cytotoxicity [6] 24% [at 15.8 µM] | activity change, negative = cytotoxicity [8] 9.2% [at 15.8 µM] | cytotoxicity increase [9] 10% [at 15.8 µM] | cytotoxicity [10] -0.25% [at 15.8 µM]

C=C(C)C(=O)OCCC[Si](Cl)(Cl)Cl
inactive: Potency [1] | max response [2] -5.22% | Potency [3] | Potency [4] | Potency [5] | Potency [6] | Potency [7] | Potency [8] | Potency [9] | Potency [10]

O=C(O)Cc1ccc(OCCNC[C@H](O)c2ccccc2)cc1
inactive: Potency [1] | max response [2] 6.67% | Potency [3] | Potency [4] | Potency [5] | Potency [6] | Potency [7] | Potency [8] | Potency [9] | Potency [10]

COc1cccc(OC)c1O
inactive: Potency [1] | max response [2] 8.86% | Potency [3] | Potency [4] | Potency [5] | Potency [6] | Potency [7] | Potency [8] | Potency [9] | Potency [10]

O=S(O)O
inactive: viability change, negative = cytotoxic [1] 3.13% [at 15.8 µM] | max response [2] 7.9% | activity change [3] -0.851% [at 15.8 µM, stronger effect = higher value] | cytotoxicity increase [4] -6.63% [at 15.8 µM] | activity change, negative = cytotoxic [5] 4.15% [at 15.8 µM] | cytotoxicity [6] -9.86% [at 15.8 µM] | cytotoxicity increase [7] -12.9% [at 15.8 µM] | activity change, negative = cytotoxicity [8] 10.2% [at 15.8 µM] | cytotoxicity increase [9] 0.593% [at 15.8 µM] | cytotoxicity [10] -14.5% [at 15.8 µM]
